Bioassay records (PubChem BioAssay)
Shown are actives, neighbours in structure and some others; about 4.6% of the full set was active somewhere.
Mdm2 MdmX PPI: inhibitors of human Mdm2/MdmX interaction. actives 3% (n = 330,000). AID 485346. O15151+Q00987. inhibition, % at 8 µM. SaOS-2 split-luciferase Mdm2/MdmX complementation, luminescence;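 active = inhibition of at least 50% at 8 µM in the primary screen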
Peg3 promoter: inhibitors of Peg3 promoter | HeLa PEG-Prom luciferase reporter, luminescence, overnight | inhibition, % at 20 µM | actives 1.7% (n = 360,000) | AID 588405;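 active = inhibition of at least 50% at 20 µM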
HIF-2a block: inhibitors of HIF-2a. actives 0.72% (n = 360,000). 786-0 RCC cells HIF-2a reporter, luciferase luminescence, overnight. inhibition, % at 18.8 µM;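 active = inhibition of the luminescence signal of 40% or more relative to plate controls, in a single-dose primary screen at 18.75 µM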
CF NFkB block: blocks PAF-induced NF-kB reporter in cystic fibrosis cells | KKLEB NF-kB-GFP reporter, GFP fluorescence overnight | inhibition, % at 5 µM | actives 0.86% (n = 360,000) | AID 588850;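 active = at least 50% inhibition at 5 µM, scaled per plate between neutral and stimulator controls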;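 note: PAF is a Pseudomonas aeruginosa culture filtrate used as stimulus; plate controls were PAF-stimulated DMSO wells for no effect and unstimulated DMSO wells for full effect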
KKLEB cytotox: counter-screen for CF NF-kB inhibitors: cytotoxicity. KKLEB CF airway cells viability, ATPlite luminescence, overnight; stronger effect = lower value; cells stimulated with P. aeruginosa culture filtrate. activity change (cytotoxicity), % at 5 µM. AID 602141. actives 0.36% (n = 360,000);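 active = corrected activity change at or below -50% at 5 µM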
ABHD5-PLIN5 inh: ABHD5-PLIN5 protein interaction inhibition; Q00G26+Q8WTS1; Split G. princeps luciferase complementation, luminescence, 4 h; inhibition, % at 4 µM; actives 0.78% (n = 360,000); AID 602281;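 active = inhibition above the mean inhibition across every tested compound plus 3 SD, cut at about 22% in these data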;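 note: 0% = DMSO only wells and the 100% control is not disclosed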
Target sequence (Q00G26 whole entry, looked up): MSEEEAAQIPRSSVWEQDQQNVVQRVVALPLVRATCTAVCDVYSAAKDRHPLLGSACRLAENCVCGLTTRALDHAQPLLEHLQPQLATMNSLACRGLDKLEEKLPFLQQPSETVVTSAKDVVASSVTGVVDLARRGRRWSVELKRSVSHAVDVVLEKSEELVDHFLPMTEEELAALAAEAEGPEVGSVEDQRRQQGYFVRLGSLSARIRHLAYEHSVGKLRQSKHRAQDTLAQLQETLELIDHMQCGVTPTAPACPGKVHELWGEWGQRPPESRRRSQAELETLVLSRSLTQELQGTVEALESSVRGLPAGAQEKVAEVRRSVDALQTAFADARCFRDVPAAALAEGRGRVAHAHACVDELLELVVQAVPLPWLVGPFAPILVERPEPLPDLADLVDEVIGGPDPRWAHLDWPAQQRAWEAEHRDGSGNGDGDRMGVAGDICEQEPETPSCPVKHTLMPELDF
Target sequence (Q8WTS1 whole entry, looked up): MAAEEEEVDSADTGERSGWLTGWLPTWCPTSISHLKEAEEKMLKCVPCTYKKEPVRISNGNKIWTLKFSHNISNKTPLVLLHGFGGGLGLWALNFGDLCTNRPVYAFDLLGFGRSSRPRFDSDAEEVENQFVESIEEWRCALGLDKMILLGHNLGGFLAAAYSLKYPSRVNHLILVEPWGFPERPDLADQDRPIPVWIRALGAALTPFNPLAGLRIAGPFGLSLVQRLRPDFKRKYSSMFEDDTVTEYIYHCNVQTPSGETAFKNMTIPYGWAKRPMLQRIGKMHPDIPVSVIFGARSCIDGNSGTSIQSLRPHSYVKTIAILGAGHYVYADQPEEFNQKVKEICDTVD
Mdm2 MdmX conf: confirmation of human Mdm2/MdmX interaction inhibitors; AID 489028; Mdm2-MdmX binding, luminescent assay; shares compounds with Mdm2 MdmX PPI; actives 55% (n = 10,000); inhibition, % at 8 µM; in the data active = inhibition above about 40%
Full FLuc ctr: inhibits full-length luciferase, flagging false Mdm2/MdmX hits; shares compounds with Mdm2 MdmX PPI; SaOS-2 full-length luciferase counterscreen, luminescence; inhibition, % at 8 µM; actives 77% (n = 6,200);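 active = mean inhibition at 8 µM reaching about 37%, which flags the compound as non-specific, limit read from the data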;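 note: p53-null SaOS-2 cells with luciferase driven by a doxycycline-inducible promoter; compound on cells about two nights before reading with doxycycline added after day one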
Active calls of the source: *; . = no result given; ! = repeats disagree.

SMILES	Mdm2 MdmX PPI	Peg3 promoter	HIF-2a block	CF NFkB block	KKLEB cytotox	ABHD5-PLIN5 inh	Mdm2 MdmX conf	Full FLuc ctr
COC(=O)C1=C(C)N(Cc2ccccc2)C(=NCC(C)C)N[C@H]1c1cccc(F)c1	78.8*	83.0*	1.7	30.3	-19.3	9.4	44.9*	45.4*
CN(CC(=O)Nc1ccc(Cl)c(C(F)(F)F)c1)C(=O)c1cc(=O)c2ccccc2o1	40.3	45.8	22.3	13.7	-23.6	-4.8	.	.
O=C1CC(c2ccco2)CC2=C1C1c3ccccc3C(=O)N1c1ccccc1N2 (stereo not drawn)	67.8*	32.7	-70.7	-20.9	23.6	-4.3	26.8	.
Cc1ccc(/C=N/NC(=O)Cc2ccc(Cl)cc2)c(O)c1	60.4*	16.1	-65.4	-9.0	7.5	-6.1	53.8*	42.2*
O=C(Cc1cccs1)NCCSc1c(-c2ccc(Cl)cc2)[nH]c2ccccc12	77.0*	41.9	-20.4	25.2	-29.5	-9.2	25.2	.
CN(CC(=O)Nc1ccccc1Br)C(=O)CCCSc1nc2ccccc2[nH]1	-4.8	13.2	3.2	14.4	13.3	-4.8	.	.
Cc1ccc(OCC(=O)Nc2ccc(Cl)cc2)c(-n2nc3ccccc3n2)c1	77.6*	47.5	-3.5	70.3*	-70.4*	-2.4	71.8*	80.6*
CC(C)[C@H](NC(=O)c1ccc(C(C)(C)C)cc1)C(=O)N1CCN(Cc2ccc3c(c2)OCO3)CC1	52.3*	20.1	-3.0	5.3	5.1	-0.1	32.3	55.0*
O=C(N/N=C/c1ccc(F)cc1)c1cc(-c2ccc3c(c2)OCO3)n[nH]1	0.9	4.4	17.9	-0.4	4.6	-3.4	.	.
NC(=O)N=Nc1c2[nH]c3ccccc3nc-2c2ccccc12	81.6*	71.8*	23.0	-155.5	5.7	2.2	52.4*	65.4*
O=C(CCNc1ccc(Br)cc1)c1cccc([N+](=O)[O-])c1	-25.4	-67.6	-93.0	11.3	-8.3	0.6	.	.
Cc1ccc(C(=O)N2CCN(c3ncnc4c3cnn4-c3ccccc3)CC2)cc1	82.5*	15.3	-0.2	1.4	-3.9	1.6	58.4*	67.9*
Cc1cnn(-c2cc(N/N=C/c3ccccc3F)ncn2)c1	64.2*	-34.5	-20.9	-9.7	-2.4	0.0	24.4	.
CCOc1ccc2c(c1)sc(N)[n+]2Cc1cc(C)cc2cccnc12	57.9*	28.9	31.1	28.4	-25.6	9.8	64.9*	60.0*
O=C(NC(=S)/C(=C1\CCCCCN1)[N+](=O)[O-])c1ccccc1	85.0*	-14.8	22.1	-9.6	-25.2	0.3	79.4*	142.1*
CCN(CC)C(=O)[C@H]1C[C@H](CC(=O)NCCCN(C)C)C(=O)N2CCc3c([nH]c4ccc(Cl)cc34)[C@]12C	-9.5	9.1	-10.1	4.1	-0.6	8.1	.	.
CS(=O)(=O)N(CC(=O)Nc1ccc(CC#N)cc1)c1ccc(C23CC4CC(CC(C4)C2)C3)cc1	63.6*	-26.9	-137.9	-8.6	3.1	-3.5	-5.4	.
Cc1ccc(NC(=O)c2cc(C)nc3ccccc23)cc1	9.5	12.2	-13.7	-16.2	6.7	10.7	.	.
COc1ccc(OC)c(Nc2nc(N)nc(CCl)n2)c1	81.6*	18.3	18.0	12.3	-2.4	-3.5	84.0*	40.7*
Cc1cccc(OC(C)C(=O)N2CCCN(C)CC2)c1C (stereo not drawn)	8.8	-1.2	12.0	-5.5	3.2	-3.2	.	.
COc1ccc(-n2c(SCC(=O)NCC3CCCO3)nc3ccccc3c2=O)cc1Cl (stereo not drawn)	.	11.3	5.9	-12.0	3.1	-0.2	.	.
NS(=O)(=O)c1ccc(N=Nc2c(O)ccc3ccccc23)cc1	26.1	-54.7	-35.5	19.6	24.4	2.5	.	.
COc1ccc(NC(=O)CSc2ccc3c4c(cccc24)C(=O)c2ccccc2-3)cc1	57.6*	18.6	14.1	21.4	-40.6	0.1	16.1	.
COc1ccc([N+](=O)[O-])cc1NC(=S)NC(NC(=O)C(c1ccccc1)c1ccccc1)C(Cl)(Cl)Cl (stereo not drawn)	89.1*	50.4*	-9.7	32.9	1.3	-3.3	78.9*	29.2
N=c1c(C(=O)NC2CCCCC2)cc2c(=O)n3ccccc3nc2n1Cc1ccccc1	25.3	17.7	5.1	13.2	-14.3	-2.9	.	.
SMILES	Mdm2 MdmX PPI	Peg3 promoter	HIF-2a block	CF NFkB block	KKLEB cytotox	ABHD5-PLIN5 inh	Mdm2 MdmX conf	Full FLuc ctr
O=C(NNC(=S)NC(=O)c1ccccc1Cl)c1cccc([N+](=O)[O-])c1	-23.9	7.1	14.5	-9.8	8.3	-3.2	.	.
Cc1cc(C)c2nc(N(CCCN(C)C)C(=O)c3ccc4c(c3)CCCC4)sc2c1	76.6*	.	.	.	.	.	34.1	.
COc1ccc(CCN2C(=O)/C(=C\c3ccco3)SC2=S)cc1OC	74.6*	8.6	12.9	11.7	5.1	-0.1	46.9*	78.6*
Cc1nn(C)c(C)c1CCC(=O)N1CCCC(N2CCN(c3ccc(F)cc3)CC2)C1 (stereo not drawn)	19.4	7.5	0.2	29.0	-5.4	-6.8	.	.
COCCn1c(-c2ccc(-c3ccccc3Cl)o2)nc2c1c(=O)[nH]c(=O)n2CC(C)C	59.4*	17.7	16.7	6.2	-5.7	1.4	-0.9	.
CC(C)(C)c1ccc(NC(=O)NC2CCCc3ccccc32)cc1 (stereo not drawn)	69.9*	-10.3	-34.5	8.5	-12.9	-7.4	52.6*	70.5*
Cc1ccc(NC(=O)c2ccc(NCCCN3CCOCC3)c([N+](=O)[O-])c2)cc1Cl	55.9*	19.6	-7.2	5.4	-3.3	12.9	37.2	69.1*
Cc1ccc(Cl)c(NC(=O)COC(=O)c2nn(C)c(=O)c3ccccc23)c1Cl	4.6	9.0	9.0	7.2	-18.2	-1.7	.	.
Cc1cc(NC(=O)COC(=O)c2ccc(Cl)cc2)no1	.	-4.7	2.7	-6.8	-9.4	-0.2	.	.
COc1cccc(CNc2ccc3[nH]c(=O)[nH]c3c2)c1OCc1ccccc1F	-9.4	15.0	4.1	-25.3	-9.9	-3.4	.	.
O=C(NCCC(=O)N1CCN(S(=O)(=O)c2ccc(Cl)cc2)CC1)Nc1ccccc1	16.5	-0.4	-9.8	4.0	-2.8	2.0	.	.
CCn1c(CC(=O)Nc2cccc(OC)c2)nnc1SCC(=O)Nc1nccs1	57.1*	-6.8	5.6	-17.2	6.8	5.6	53.7*	58.7*
O=C(NCc1ccccc1F)C1CC(=O)N(Cc2ccco2)C1 (stereo not drawn)	.	22.6	10.8	-29.4	-4.2	2.9	.	.
CCOC(=O)C1=CCN(S(=O)(=O)c2ccccc2C)C1c1ccc(F)cc1 (stereo not drawn)	.	15.2	21.6	18.3	-5.9	-6.6	.	.
O=C(Nc1ccc(Cl)cc1)Nc1nnc(CSCc2ccc(Cl)cc2)s1	97.8*	28.3	1.5	46.3	-23.5	3.9	21.4	.
